Test results reported in PubChem BioAssay (NCATS).
Values without a mark were called inactive. Results filed as inconclusive are left out. Entries that show only a call come without a potency. Active and inactive are the calls of the source. The call rests on the fitted dose curve; in most records, active means well fitted curve in the direction sought with a large enough effect; inconclusive means small, poorly fitted or top-dose-only effect, or another doubt; inactive means no such curve, though single readings can be large; an effect the other way counts as inactive or inconclusive.

What was measured:
[1] = OV-KATE Cancer Cell Toxicity qHTS against the NCATS CANVASS Library (AID 1347345)
Procedure, shortened: (§1)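 Step one: seed 1000 cells per well. Step two: incubate 4 h. Step three: add test compounds in 11 concentrations. Step four: culture 72 h, then add CellTiter-Glo and record luminescence after 15min.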

[2] = HPAF-II Cancer Cell Toxicity qHTS against the NCATS CANVASS Library (AID 1347346); further: series mostly up to about 38 µM; nearly all actives have a fitted effect of over 55% in size
Procedure, shortened: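 Cytotoxicity read-out was CellTiter-Glo luminescence after 72 h at 37 degrees C exposure of HPAF-II cells (1000/well) to compounds in an 11-point titration.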

[3] = Panc-1005 Cancer Cell Toxicity qHTS against the NCATS CANVASS Library (AID 1347349); further: series mostly up to about 38 µM; nearly all actives have a fitted effect of over 60% in size
Procedure, shortened: as §1

[4] = SW1088 Cancer Cell Toxicity qHTS against the NCATS CANVASS Library (AID 1347350); further: nearly all actives have a fitted effect of over 75% in size
Procedure, shortened: as §1

[5] = COV-362 Cancer Cell Toxicity qHTS against the NCATS CANVASS Library (AID 1347352); further: series mostly up to about 38 µM
Procedure, shortened: (§2)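 Toxicity was measured as CellTiter-Glo luminescence after 72 h exposure to an 11-point compound series. Compound was added to 1000 cells/well 4 h after seeding.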

[6] = UWB1.289-WTBRCA1 Cancer Cell Toxicity qHTS against the NCATS CANVASS Library (AID 1347354)
Procedure, shortened: as §2

[7] = HEK-293 Cancer Cell Toxicity qHTS against the NCATS CANVASS Library (AID 1347355); further: nearly all actives have a fitted effect of over 65% in size; further: potency means the concentration at half of the fitted maximal effect; on outcome: series mostly up to about 46 µM
Procedure, shortened: as §2

[8] = SDT Cancer Cell Toxicity qHTS against the NCATS CANVASS Library (AID 1347365); further: nearly all actives have a fitted effect of over 60% in size; further: potency means the concentration at half of the fitted maximal effect
Procedure, shortened: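 Cytotoxicity taken from CellTiterGlo ATP luminescence after 72 hr at 37C, 5% CO2. Canine glioma line SDT, 500 cells/well, treated at 11 concentrations; bortezomib dose series as control.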

[9] = biological target: Nuclear receptor subfamily 1 group I member 3 (Homo sapiens) (UniProt Q14994); assay: qHTS for Constitutive Androstane Receptor (CAR) Antagonist screened against the NCATS CANVASS Library (AID 1347372);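 further: cells stimulated with 50 nM CITCO agonist so inhibition reflects antagonism; series mostly up to about 46 µM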
Procedure, shortened: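 Antagonist mode: compound added alongside 50 nM CITCO to HepG2-hCAR-CYP2B6 reporter cells, 24hr at 37C. Viability by CellTiter-Fluor fluorescence, then CAR-driven luciferase by ONE-Glo luminescence.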

[10] = biological target: Nuclear receptor subfamily 1 group I member 3 (Homo sapiens) (UniProt Q14994); assay: qHTS for Constitutive Androstane Receptor (CAR) Agonist screened against the NCATS CANVASS Library (AID 1347373);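 further: every well also contained 1.5 µM PK11195 alongside the test compound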
Procedure, shortened: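 Agonist mode with 1.5uM PK11195 present: compounds for 24hr on HepG2-hCAR-CYP2B6 cells. CellTiter-Fluor fluorescence (ex 405, em 540 nm) gives viability; ONE-Glo luminescence reports CAR activation.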

[11] = qHTS for Hypoxia signaling pathway (HIF-1) antagonists against the NCATS CANVASS Library (AID 1347374); further: nearly all actives have a fitted effect of over 60% in size; further: potency means the concentration at half of the fitted maximal effect
Procedure, shortened: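 Antagonism scored as loss of CoCl2-driven (60 uM stock added) HRE beta-lactamase signal, read by CCF4 FRET at 460/530 nm. Compounds were tested in an 11-point series on ME-180 reporter cells for 17 hrs at 37C, with parallel CellTiter-Glo cytotoxicity.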

[12] = DH5-alpha competent E. coli microbial cell viability qHTS against the NCATS CANVASS Library (AID 1347377); settings: outcome: dose series up to 46.1 µM unless noted
Procedure, shortened: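 Bacterial viability as ATP-dependent luminescence (BacTiter-Glo), read after overnight 37 °C exposure of DH5-alpha competent E. coli to compounds in 11-point titration.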

[13] = Secretion counterscreen for inhibitors of the SERCaMP assay screened against the NCATS CANVASS Library (AID 1347390);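 further: light from luciferase secreted into medium read as a measure of general secretion; series mostly up to about 77 µM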
Procedure, shortened: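 SH-SY5Y-GLuc STOP cells; 4 h attach; cpds 0.001 - 77 uM (qHTS, 11 pts), 20 h 37C/5% CO2; coelenterazine in glow buffer; luminescence, 5 s exposure.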

[14] = qHTS for inhibitors of ER calcium dysfunction: SERCaMP assay screened against the NCATS CANVASS Library (AID 1347393);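 further: series mostly up to about 77 µM; lower secreted reporter signal means inhibitor of ER calcium depletion; nearly all actives have a fitted effect of over 40% in size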
Procedure, shortened: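 Thapsigargin-induced ER calcium depletion drives GLuc-SERCaMP secretion from SH-SY5Y cells; compounds given 16 h beforehand were scored by lowered coelenterazine luminescence after 4 h challenge.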

[15] = UWB1.289 Cancer Cell Toxicity qHTS against the NCATS CANVASS Library (AID 1347347); further: nearly all actives have a fitted effect of over 60% in size; further: potency means the concentration at half of the fitted maximal effect
Procedure, shortened: as §1

[16] = U-118MG Cancer Cell Toxicity qHTS against the NCATS CANVASS Library (AID 1347351); further: series mostly up to about 38 µM
Procedure, shortened: as §1

[17] = KB-8-5-11 Cancer Cell Toxicity qHTS against the NCATS CANVASS Library (AID 1347364); further: nearly all actives have a fitted effect of over 75% in size
Procedure, shortened: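 Viability read as CellTiter-Glo luminescence after 72 h at 37 °C, 5% CO2. 11-point compound series on 500 KB-8-5-11 cells/well in DMEM/10% FBS. Follow-up plating included 1 uM tariquidar in the medium.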

[18] = qHTS for Hypoxia signaling pathway (HIF-1) agonists against the NCATS CANVASS Library (AID 1347375)
Procedure, shortened: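 Beta-lactamase reporter under HRE control in ME-180 cells; compounds (11-point qHTS series) added after 5 hrs plating, then 17 hrs at 37C. FRET substrate read after 2 hr; same-well CellTiter-Glo luminescence gave viability and normalization.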

[19] = qHTS for inhibitors of Wild type Zika virus screened against the NCATS CANVASS Library (AID 1347396);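 further: ATP luminescence of surviving cells so rescue from viral cell killing; series mostly up to about 46 µM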
Procedure, shortened: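 Using ATP-based luminescence (CellTiter Glo), this screen scores rescue of Vero 766 cells from wild-type Zika killing at 72 h post-infection. Compounds are tested in a concentration series.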

[20] = qHTS for ATAD5 Agonist screened against the NCATS CANVASS Library (AID 1347367);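 further: luciferase reporter driven by ATAD5 which rises upon DNA damage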
Procedure, shortened: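 HEK293T-ATAD5 luc reporter; 2000 cells/well; 5hr settle; cpd 11-pt qHTS; 16hr 37C 5% CO2 dark; viability by CellTiter-Fluor (AFC fluorescence); then luciferase luminescence, 30min RT.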

Sequence of Nuclear receptor subfamily 1 group I member 3 (Homo sapiens) (Q14994 whole entry, looked up): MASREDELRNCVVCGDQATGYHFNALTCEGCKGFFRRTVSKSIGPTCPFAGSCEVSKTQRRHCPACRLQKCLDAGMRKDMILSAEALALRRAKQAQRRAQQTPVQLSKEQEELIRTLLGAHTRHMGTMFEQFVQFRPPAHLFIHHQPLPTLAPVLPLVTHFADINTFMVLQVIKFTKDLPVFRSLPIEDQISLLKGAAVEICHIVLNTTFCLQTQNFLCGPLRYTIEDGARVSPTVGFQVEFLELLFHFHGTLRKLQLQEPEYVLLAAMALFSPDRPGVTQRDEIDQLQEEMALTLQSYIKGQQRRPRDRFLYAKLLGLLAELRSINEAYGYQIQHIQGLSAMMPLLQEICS

| SMILES | Potency [1] | Potency [2] | Potency [3] | Potency [4] | Potency [5] | Potency [6] | Potency [7] | Potency [8] | Potency [9] | Potency [10] | Potency [11] | outcome [12] | Potency [13] | Potency [14] | Potency [15] | Potency [16] | Potency [17] | outcome [18] | outcome [19] | Potency [20] |
| --- | --- | --- | --- | --- | --- | --- | --- | --- | --- | --- | --- | --- | --- | --- | --- | --- | --- | --- | --- | --- |
| COc1c(O)cc(O)c2c(=O)cc(-c3ccccc3)oc12 | inactive | inactive | inactive | inactive | inactive | inactive | inactive | inactive | inactive | inactive | 10.6 µM (active) | inactive | inactive | inactive |  |  |  |  |  |  |
| COc1cc2ccc(=O)oc2c(O)c1O[C@@H]1O[C@H](CO)[C@@H](O)[C@H](O)[C@H]1O | inactive | inactive |  | inactive | inactive | inactive | inactive | inactive | inactive |  | inactive | inactive |  |  | inactive | inactive | inactive | inactive | inactive |  |
| CO[C@@H](C[C@@H](C)[C@@H](O)/C=C/C=C/CNC(=O)C(C)(C)[C@H](O)\C(C)=C/C=C\C=C\Cc1cnco1)[C@]1(O)[C@@H](C)C(=O)N(C)[C@@]12COC2=O | inactive | inactive | inactive | inactive | inactive | inactive | inactive | inactive | inactive | inactive | inactive | inactive | inactive | inactive | inactive | inactive | inactive | inactive | inactive | inactive |
| C[C@@]1(CCC(=O)Nc2c(O)ccc(C(=O)O)c2O)C(=O)C=C[C@]23C[C@H]4C[C@H](O[C@@]4(C)C2)C31 (some centres undefined) | inactive | inactive | inactive | inactive | inactive | inactive | inactive | inactive | inactive |  | inactive | inactive | inactive | inactive | inactive | inactive | inactive |  | inactive | inactive |
| COc1ccc(-c2oc3cc(OC)cc(OC)c3c(=O)c2O)cc1 | inactive | inactive | inactive |  | inactive | inactive | 18.7 µM (active) | 10.5 µM (active) |  | inactive | 0.472 µM (active) | inactive |  |  | 18.8 µM (active) | inactive |  |  | inactive | inactive |
| C[C@@]12C[C@@H](C[C@@H]3C(=O)O[C@@H](c4ccoc4)[C@H](OC(=O)c4ccccc4)[C@@H]31)OC2=O | inactive | inactive | inactive | inactive | inactive | inactive | inactive | inactive |  | inactive | inactive | inactive | inactive | inactive | inactive | inactive | inactive | inactive | inactive |  |
